Assay outcomes from PubChem.
Shown is part of a subset that was picked to be rich in hits.
BL2 CD40 inh = inhibitors of CD40-induced NF-kB signaling, primary screen, BL2 cells, luciferase reporter, single point; CD40L-induced, 4 h; actives 0.94% (n = 83,000); inhibition, % at 10 µM;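 active means mean inhibition of at least 50% with a set share of replicates also reaching that level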
Large screens that a line does not name were inactive; ! = a repeat was not active; [ ] = remark or other dose.

Cc1ccccc1N1CCN(Cc2nc(Cc3ccccc3)no2)CC1	none
CC(C)C(NS(=O)(=O)c1cccc2nsnc12)C(=O)NCc1ccc2c(c1)OCO2 (centres undefined)	none
CC(C)CC(=O)OC1C(N2CCOCC2)c2c(ccc(/C=C/C(=O)N3CCOCC3)c2O)OC1(C)C (centres undefined)	none
O=C(CCCc1nc2ccccc2s1)Nc1nccs1	none
CCCNC(=O)N1[C@H](C#N)[C@H](c2ccc(C3=CCCCC3)cc2)[C@@H]1CO	BL2 CD40 inh 61[25 µM]
CN(C)S(=O)(=O)N1CCC(Oc2ccc(C(=O)NCc3cnn(C)c3)cc2)CC1	none
N#CC1(NC(=O)COC(=O)c2ccc(Cl)nc2)CCCCC1	none
COc1ccc(OCCOCCN2CCOCC2)cc1	none
CSc1nc2ccccc2s1	none
Cc1oc2ccc(OCC(N)=O)cc2c1C(=O)OC(C)C	none
COc1ccc(-c2cc(C(=O)N3CC(C)CC(C)C3)c3ccccc3n2)cc1 (centres undefined)	none
O=C(Cn1ccc2ccccc21)Nc1ccc2c(c1)OCO2	none
CN1c2ccc(-c3cccc(F)c3)cc2[C@H]2[C@H](CCN2C(=O)C2CCCC2)[C@H]1CO	BL2 CD40 inh 54.0
O=C(O)C[C@@H]1C[C@@H]2c3cc(NC(=O)Nc4ccc(C(F)(F)F)cc4)ccc3O[C@@H]2[C@@H](CO)O1	none
c1ccc(N2CCN(c3nc4cc5c(cc4s3)OCCO5)CC2)cc1	none
COc1cccc(-c2ccc(C3[C@@H]4CN(C(=O)C5CC5)C[C@H]3N4)cc2)c1 (some centres undefined)	BL2 CD40 inh 63!
c1c2c(cc3sc(N4CCOCC4)nc13)OCCO2	BL2 CD40 inh 87.5
COc1cc2c(cc1OC)C(=O)CCS2	none
Cc1noc(C)c1S(=O)(=O)N(C)C[C@H]1Oc2c(NC(=O)c3ccc(-c4nccs4)cc3)cccc2C(=O)N([C@@H](C)CO)C[C@H]1C	none
Clc1cccc(-c2cccc3nccn23)c1	none
COc1ccccc1NC(=O)Nc1ccc2c(c1)OCCO2	none
COCCn1c(=NC(C)=O)sc2cc([N+](=O)[O-])ccc21	none
CC(Sc1n[nH]c(-c2ccccc2)n1)C(=O)c1c(N)n(C)c(=O)n(C)c1=O (centres undefined)	none
O=[N+]([O-])c1ccc(-c2ccc(/C=N/c3c(-c4ccco4)nc4ccccn34)o2)cc1	none
COc1cccc(-c2cc3nc4c(c(NCC(C)(C)CN(C)C)n3n2)CCCC4)c1	BL2 CD40 inh 62.9
OCCNCCCCOc1ccc(F)cc1	none
C[C@H](CO)N1C[C@H](C)[C@H](CN(C)C(=O)C2CCOCC2)Oc2ncc(C#CCc3ccccc3)cc2C1=O	BL2 CD40 inh 63.5[25 µM]
O=C(C[C@H]1C[C@@H]2c3cc(NC(=O)Cc4ccncc4)ccc3O[C@@H]2[C@H](CO)O1)NCc1ccc(-c2ccccc2)cc1	none
COc1ccc(Cn2c(-c3ccc(OC)cc3)nc3ccccc32)cc1	none
COc1ccc(N2CCN(c3ccc(Cl)nn3)CC2)cc1	none
CC(=O)N(c1ccccc1)C1CC(C)N(C(=O)c2ccccc2)c2ccccc21 (centres undefined)	none
O=S(=O)(Nc1nc2ccccc2[nH]1)c1ccccc1	none
C[C@@H]1CN([C@@H](C)CO)C(=O)Cc2cc(NC(=O)Nc3ccc(C(F)(F)F)cc3)ccc2O[C@H]1CN(C)Cc1ccc2c(c1)OCO2	none
C[C@H](CO)N1C[C@H](C)[C@H](CN(C)Cc2ccccc2)OCc2ccccc2-c2ccccc2C1=O	none
CC(=O)c1c(C)[nH]c(C(=O)Nc2cccc(S(=O)(=O)N3CCOCC3)c2)c1C	none
Nc1cccc([N+](=O)[O-])c1	none
COC(=O)[C@H](CCSC)NC(=O)NCc1cccs1	none
C[C@@H]1CN([C@H](C)CO)C(=O)c2c(c3ccccc3n2C)-c2ccccc2CO[C@H]1CN(C)Cc1ccc(-c2ccccc2)cc1	none
CS(=O)(=O)N(CC(=O)NCCSCc1ccco1)c1ccc2c(c1)OCO2	none
COc1cc(C(=O)N2CCC2(C)C(=O)O)cc(OC)c1OC (centres undefined)	none
CN(CC(=O)N1CCCCC1)S(=O)(=O)c1ccc(Cl)cc1	none
CCCNC(=O)C1(C)CCCN(Cc2cc3ccccc3o2)C1 (centres undefined)	none
CCNC(=O)N1CCNC(=O)C1CC(=O)OC (centres undefined)	none
Cc1ccc(C)c(NC(=O)CN(C)C(=O)c2ccccc2OCc2ccc(Cl)cc2)c1	none
NC(=O)[C@@H]1[C@@H]2C(=O)N(c3ccc(F)cc3)C(=O)[C@@H]2[C@H]2C=Cc3ccccc3N21	none
O=C(Nc1nnc(C2CC2)s1)c1cc2ccccc2o1	none
COc1ccc(NC(=O)CSCC(=O)N(C)Cc2c(F)cccc2Cl)cc1	none
CCOC(=O)c1cc2c(c(-c3cccc(Br)c3)n1)[C@@H](CCO)N(C(=O)NC(C)C)C2	none
CCOC(=O)c1cn2nc(N3CCCCC3)ccc2n1	BL2 CD40 inh 66
CCC(=O)O[C@]1(C(=O)CCl)[C@@H](C)C[C@H]2[C@@H]3CCC4=CC(=O)C=C[C@]4(C)[C@@]3(F)[C@@H](O)C[C@@]21C	BL2 CD40 inh 44.8
CN1c2ccc(-c3cccc(F)c3)cc2[C@@H]2[C@@H](CCN2C(=O)C2CCC2)[C@H]1CO	none
CC1OC(CC(=O)O)CC2=C1C(=O)c1c(O)cccc1C2=O (centres undefined)	BL2 CD40 inh 104
Cc1ccc(-c2nc(N/N=C/c3ccncc3)c3ccccc3n2)cc1	BL2 CD40 inh 53
Cc1ccc(OC(=O)N(C)C[C@H]2OCc3cn(nn3)CCCC(=O)N([C@H](C)CO)C[C@H]2C)cc1	none
COc1cccc(NC(=O)N2[C@@H]3CNC[C@H]2C3c2ccc(/C=C/c3ccccc3)cc2)c1 (some centres undefined)	BL2 CD40 inh 60!
COC(=O)CNC(=O)COC(=O)c1cc(SC)ccc1Cl	none
Cc1cc(C(=O)COC(=O)c2ccccc2O)c(C)n1Cc1cccs1	BL2 CD40 inh 108
COc1ccc(-c2ccc([C@H]3[C@H](C#N)N[C@@H]3CO)cc2)cc1	none
CCN(CC(=O)Nc1cc(Cl)ccc1C)C(=O)CSCc1c(C)noc1C	none
COc1ccc2oc(C(=O)NCCc3ccccc3)c(C)c2c1	BL2 CD40 inh 58
Clc1ccc(-c2cnc3n2CCCCC3)cc1	none
COC(=O)C(Cc1ccccc1)N1CCS(=O)(=O)CC1 (centres undefined)	none
COc1cc(CC(=O)C(=O)O)oc(=O)c1	none
O=C(Cc1ccccc1)N1CC[C@@H]2[C@@H](CO)Nc3ccc(-c4cccc(F)c4)cc3[C@@H]21	none
CN(C)CC1CCC/C(=C\c2ccc(OC(=O)/C=C/c3ccccc3)cc2)C1=O (centres undefined)	none
Cc1cccc(NC(c2ccc(C)s2)c2ccc3ccc(C)nc3c2O)n1 (centres undefined)	none
CCOC(=O)COc1nc(C)c(Br)c(OC)n1	none
COc1ccc(NC(=O)N2C[C@@H]3N[C@H](C2)[C@@H]3c2ccc(-c3ccc(OC)cc3)cc2)cc1	BL2 CD40 inh 63
Nc1cc(-c2ccncc2)c[nH]c1=O	none
